Structures are written as SMILES. Values joined by “and” are separate entries in the source; they are usually repeats but may differ in a detail not shown here. Equal values may be shown once. About 83,000 compounds went through this panel and 20% of them were active in at least one assay; those are over-represented in the sample as a whole.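 For each line, cells grew in 96-well plates with the test compound present at a single concentration for 48 hours.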 Unmarked numbers belong to inactive results. Active and inactive are the calls of the source.

The subject of the first experiment is PC-3 prostate. Nature of the experiment: NCI-60 one-dose screen, 48 h (100 = growth as untreated, 0 = no growth, -100 = all killed). The conditions noted are these: 0.005 µM. The procedure:
Growth inhibition of the PC-3 human tumor cell line is measured as a screen for anti-cancer activity. Cells are grown in 96 well plates and exposed to the test compound for 48 hours. Compounds are tested at a single concentration, which is 10^-5 M for most compounds. The reported endpoint is percent growth (GI% or GIPRCNT), where numbers from 0 - 100% represent growth inhibition, and numbers from -100% - 0 represent cell death. For example, a value of 40 represents 60% growth inhibition. A value of 0 means no net growth occurred over the course of the experiment. A value of -40 indicates 40% of cells at the beginning of the experiment died by the end of the experiment. A value of -100 means all cells are dead at the end of the experiment.
NCI-60 Human Tumor Cell Lines Screen was performed using the standard one-dose NCI protocol, which is described in more detail at https://dtp.cancer.gov/discovery_development/nci-60/default.htm.
Compounds with GIPRCNT values below 10 were considered active. Activity score was based on GIPRCNT using the following formula: […]
Score is 0 for GIPRCNT values of 100 or above, 50 for GIPRCNT values of 0, and 100 for GIPRCNT values of -100.
Consider `CN(C)CCNc1ncc(F)c(-c2cnc3cc(-c4cnn(C)c4)ccn23)n1`, for which the growth was 103%.

The experiment is the same for the next values; noted with them: 10 µM.
Take `COc1ccc(C(=O)/C=C/c2ccc(OCc3cccc(C(F)(F)F)c3)c(OC)c2)cc1OC`: the growth is 69.1%.

Still in this experiment, the particulars now being: 10 µM unless noted.
As to `Cc1ccc(-c2nc3nc(-c4ccc(Cl)cc4)nc(N4CCCNCC4)c3o2)cc1`, the growth was -79.8% (active).
As to `CN1CCCc2cc(/C=C3\SC(=S)N(C(Cc4ccc(O)cc4)C(=O)O)C3=O)ccc21` (stereo not given), the growth was 101%.
Take `O=C(NNc1ccccc1)c1ccccc1`: the growth was 75.1% and 53.8%.
Take `Cc1cnc(C(=O)NNc2nc3sc4c(c3c(=O)[nH]2)C(C)CCC4)cn1` (stereo not given): the growth is 29.7%.
For `CC[C@]1(O)CC2CN(CCc3c([nH]c4ccccc34)C(C(=O)OC)(c3cc4c(cc3OC)N(C=O)[C@H]3[C@@](O)(C(=O)OC)[C@H](OC(C)=O)[C@]5(CC)[C@@H]6C[C@@H]6CN6CC[C@]43[C@@H]65)C2)C1` (stereo not given in full), the growth was 17.9%.
Take `Cc1c(C(=O)OCCCCOC(=O)c2c(C)n(C)c3scc[n+]23)[n+]2ccsc2n1C`: the growth is 92.3%.
Consider `C=C1CCC2C3(C)COC(c4ccc(NC(C)=O)cc4)OC3CCC2(C)C1C/C=C1/C(=O)OCC1O` (stereo not given), for which the growth is 42.2%.
Same read-out and setting: the same measure for `Nc1nc(CSc2n[nH]c(N)n2)nc(Nc2ccccc2)n1`: 101%.
In the case of `C=C(CNCCc1ccc(O)cc1)[C@@H]1CC[C@]2(CO)CC[C@]3(C)[C@H](CC[C@@H]4[C@@]5(C)CCC(NCCc6ccc(O)cc6)C(C)(C)[C@@H]5CC[C@]43C)[C@@H]12` (stereo not given in full), the growth was -75.6% (active).
As to `C=C1C(=O)O[C@H]2[C@H]1CC/C(COC(=O)NCc1ccc(Cn3c(=O)sn(CCCI)c3=O)cc1)=C\CC[C@@]1(C)O[C@@H]21`, the growth was 49.2%.
Regarding `O=C1/C(=C/c2cn(-c3ccccc3)nc2-c2ccccc2)SC(=S)N1c1ccc(Cl)cc1`, the growth was 56.8%.
Turning to `Cc1ccc(C(=O)Nc2nc3c(s2)CN(Cc2ccccc2)CC3)cn1`, the growth was 74.1%.
Take `CCOC(=O)C1=C(C)N=C2SC=C(c3ccc(F)cc3)N2[C@H]1c1cn(-c2ccccc2)nc1-c1ccc(Cl)cc1`: the growth was 80.7%.
Regarding `CC(C)(C)c1cc(NC(=O)Nc2ccc(-c3cn4c(n3)sc3cc(OCCN5CCOCC5)ccc34)cc2)no1`, the growth was 22.8% and 15.2%.
On to `O=c1c(/C=C/c2ccco2)nnc2sc(Nc3ccc(Cl)cc3)nn12`, for which the growth was 92.2%.
`CCCCC#Cc1c(/C=C(\CCCC)SCC)n(C)c(=O)[nH]c1=O`: the growth was 94.1%.
For `COc1ccc(-c2cc(-c3cccnc3)nc3sc4c(Cl)nnnc4c23)cc1OC`, the growth was 81.1%.
Same read-out and setting: the figure for `CSc1nnc(-c2cc3c([nH]c4ccccc43)c(-c3cccc(O)c3)n2)n1-c1ccc(C)cc1` is 25.8%; for `ON=C1CCCCCCCC1` it is 95.3% and 104%.
For `COc1ccc(C2=C(CN)C(O)NC(=NCC(=O)c3ccc4ccccc4c3)N2)cc1` (stereo not given), the growth is 104%.
As to `CCOC(=O)C(=CCC(C)C)C(=O)OCC`, the growth was 95.5%.
On to `COc1ccc(-c2nc(Cl)c3c(C)nn(-c4ccc(F)cc4)c3n2)cc1`, for which the growth was 89.6%.
For the molecule `COc1ccc(/C=C2/C(=O)N=C3N2NC(c2ccccc2)=CN3c2ccccc2)cc1`, the growth is 96.1%.
As to `O=C1/C(=C/c2ccc(-c3ccccc3C(F)(F)F)o2)SC(=S)N1CCc1ccc(O)cc1`, the growth was 48.6%.
For the molecule `COc1ccc(-c2nnc3n(C)c(=O)c4ccccc4n23)cc1O`, the growth was 17.9%.
For the molecule `COc1ccc(/C=C2\COc3ccc(O)c(O)c3C2=O)c(OC)c1OC`, the growth is 36.8%.
On to `Cc1nc2cccc(NCCCCC(=O)NO)c2c(=O)n1-c1ccccc1`, for which the growth is 63%.
Turning to `Cn1cc(C2=C(c3cccc4ccccc34)C(=O)NC2=O)c2cc(Br)ccc21`, the growth is 97.3%.
Still for that read-out and setting: the figure for `COCCOc1cc2ncnc(N3CCN(S(=O)(=O)c4ccccc4Cl)CC3)c2cc1OCCOC` is 71.2%; for `Cc1ccc(-c2nc3nc(-c4ccc(F)cc4)nc(N4CCCNCC4)c3o2)cc1` it is -85.2% (active).
For the molecule `COc1ccc(Oc2nc(Nc3ccc(N4CCOCC4)cc3)ncc2NC(=O)c2cc(OC)cc(OC)c2)cc1`, the growth was 67.5%.
In the case of `COc1ccc2c(c1)c(C(=O)c1nc(-c3cn(C)c4ccccc34)no1)cn2C`, the growth is 83.8%.
In the case of `COc1ccc2c(c1)CC[C@@H]1[C@@H]2CC[C@]2(C)C3C(=CCC4C(=O)N(c5ccccc5)C(=O)C43)C[C@@H]12` (stereo not given in full), the growth was 51.1%.
With `Cn1cc(-c2nonc2-c2cn(C)c3ccc(Br)cc23)c2ccccc21`, the growth was 32%.
With `Cn1cc(-c2csc(-c3c[nH]c4ccc(F)cc34)n2)c2cnccc21`, the growth is 20.5%.
The same measure, in the same setting: the same measure for `COC(=O)c1nc(-c2ccccc2)oc1S(=O)(=O)N(C)CCO`: 63.2%.

The experiment is the same for the next values; noted with them: 30 µM.
Turning to `CN(C)CCNc1ncc(F)c(-c2cnc3cc(-c4cnn(C)c4)ccn23)n1`, the growth was 44.9%.

The experiment is the same for the next values; noted with them: 100 µM.
Take `COc1ccc(C(=O)/C=C/c2ccc(OCc3cccc(C(F)(F)F)c3)c(OC)c2)cc1OC`: the growth is -7.78% (active).

The values above are taken from PubChem BioAssay (NCI).
